Tau fibril ThT: qHTS for Inhibitors of Tau Fibril Formation, Thioflavin T Binding; recombinant tau K18 P301L, heparin-induced fibrillization, ThT fluorescence; 270,000 tested, 2.1% active; Potency, µM (series often up to 57.4 µM), usual class: inhibitors; note: nearly all actives have a fitted effect of over 55% in size
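K18 P301L tau (15 uM + 0.24 uM Alexa 594-tagged), heparin 20 uM, NaOAc pH 7, 6 h 37 C; ThT 30 uM, 1 h RT, ex 450/em 510 nm.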
Tau FP inhib: qHTS for Inhibitors of Tau Fibril Formation, Fluorescence Polarization; Microtubule-associated protein tau (Homo sapiens), P10636; K18 P301L tau heparin fibrillization, Alexa594 FP, 6 h; Potency, µM (titrated, usually from 57.7 µM), usual class: inhibitors; 280,000 tested, 0.39% active; note: nearly all actives have a fitted effect of over 55% in size
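Quantitative HTS format: compounds meet 15 uM recombinant K18 P301L tau and Alexa 594-tau tracer in 100 mM sodium acetate pH 7; 20 uM heparin triggers fibrillization at 37 C over 6 hr; FP gives the signal.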
Coupling enz: qHTS Assay for Inhibitors of Fructose-1,6-bisphosphate Aldolase from Giardia Lamblia: Coupling assay counterscreen; coupling enzyme system counterscreen, AmpLite Red fluorescence; activity change, negative = inhibition, % at 58.2 µM, hits read low; 290,000 tested, 0.67% active; AID 2472, 2010; in the data active = activity change below about -30%
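Final compound at 57.5 uM, incubated 10 min at RT with coupling enzyme reagent (glyceraldehyde-3-phosphate), then 20 min with substrate and AmpLite Red detection. Fluorescence read at 525/598 nm; tests interference with the coupling assay, not aldolase inhibition.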
USP1-UAF1 inh: Inhibitors of USP1/UAF1: Primary Screen | AID 743255, 2014 | Potency, µM (series often up to 57.1 µM), hits mostly inhibitors | 390,000 tested, 0.23% active | Ubiquitin carboxyl-terminal hydrolase 1 (Homo sapiens), O94782 | recombinant USP1/UAF1, Ub-Rhodamine cleavage fluorescence; note: nearly all actives have a fitted effect of over 60% in size
Target sequence (O94782 whole entry, looked up): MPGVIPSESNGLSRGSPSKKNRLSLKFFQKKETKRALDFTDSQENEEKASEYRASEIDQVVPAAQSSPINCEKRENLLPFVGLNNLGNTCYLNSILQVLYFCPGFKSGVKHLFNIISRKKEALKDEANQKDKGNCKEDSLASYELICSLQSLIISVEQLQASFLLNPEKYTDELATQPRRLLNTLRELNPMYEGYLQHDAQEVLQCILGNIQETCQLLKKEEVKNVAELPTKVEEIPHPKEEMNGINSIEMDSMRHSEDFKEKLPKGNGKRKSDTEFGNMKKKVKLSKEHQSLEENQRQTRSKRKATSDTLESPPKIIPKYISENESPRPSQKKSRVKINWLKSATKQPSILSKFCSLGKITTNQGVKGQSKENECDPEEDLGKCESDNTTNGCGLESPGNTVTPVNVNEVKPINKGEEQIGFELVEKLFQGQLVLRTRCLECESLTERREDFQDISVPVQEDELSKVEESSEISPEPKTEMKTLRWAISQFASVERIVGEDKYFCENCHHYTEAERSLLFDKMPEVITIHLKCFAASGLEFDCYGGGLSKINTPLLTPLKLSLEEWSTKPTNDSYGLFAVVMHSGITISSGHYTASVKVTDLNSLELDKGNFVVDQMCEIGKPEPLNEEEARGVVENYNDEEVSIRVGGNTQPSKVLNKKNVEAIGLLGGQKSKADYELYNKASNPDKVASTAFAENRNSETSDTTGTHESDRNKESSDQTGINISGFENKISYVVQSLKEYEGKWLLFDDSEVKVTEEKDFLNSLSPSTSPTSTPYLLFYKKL
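1 nM enzyme complex + cpd, 15 min RT; start with Ub-Rho 150nM final; kinetic fluorescence ex 480/em 540, 6 reads q60 s. Buffer 50mM HEPES pH 7.8, 0.5mM EDTA, 0.1 mg/ml BSA, 1mM TCEP, 0.01% Tween-20.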
Tau fluor counter: Counterscreen qHTS for Inhibitors of Tau Fibril Formation, Fluorescence Polarization | tau K18 P301L Alexa594 fluorescence, heparin fibrillization | Potency, µM (doses to about 57.7 µM) | 280,000 tested, 0.93% active | AID 1463, 2008; note: nearly all actives have a fitted effect of over 55% in size
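Human tau K18 P301L (15 uM unlabeled, 0.24 uM Alexa 594-labeled) in 100 mM sodium acetate pH 7 with 20 uM heparin, 6 hr at 37 C. ThT 30 uM added, 1 hr ambient; Alexa 594 FP and total fluorescence read at 555/632 nm.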
A number is an active result; i = inactive; ? = inconclusive; nt = no result shown; ! = not confirmed by another sample; [ ] = another dose, or the depositor's remark. Sampled rows, rich in hits. Any-hit rate of the full collection: about 2.3%. Unless noted, calls come from the whole dose curve; as a rule, active = well fitted curve in the direction sought with a large enough effect; inconclusive = small, poorly fitted or top-dose-only effect, or another doubt; inactive = no such curve, though single readings can be large; an effect the other way counts as inactive or inconclusive.

SMILES	Tau fibril ThT	Tau FP inhib	Coupling enz	USP1-UAF1 inh	Tau fluor counter
CCCNC(=O)c1ccc(-n2c(-c3ccccc3)cc3c2CCCCC3)cc1	i	?	nt	i	?
CCOc1ccccc1NC(C)C(=O)NC(=O)NC1CCCCC1 (configuration not stated)	nt	nt	nt	i	nt
CN(C)c1oc(-c2ccccc2Cl)nc1C#N	i	i	i	i	i
O=C(NC(NC1CCS(=O)(=O)C1)C(=O)c1cccs1)c1ccccc1 (configuration not stated)	i	i	i	i	i
COc1ccc(/C=C/C(=O)c2cc(Cl)ccc2O)c(OC)c1	16µM	i	i	i	i
O=C(/C=C/c1ccc(O)cc1)c1ccc(O)cc1O	10µM	i	i	i	?
CCc1ccccc1N1CSC2=C(C#N)C(c3cc(OC)c(OC)cc3OC)CC(=O)N2C1 (configuration not stated)	28.2µM	?	-52.3	i	i
COc1ccccc1CNc1ncnc2c1nnn2C	i	i	nt	i	i
COc1cc(OC)c(NC(=O)c2cncn2-c2ccc(F)cc2)cc1Cl	nt	nt	i	i	nt
COc1cc(OC)cc(C(=O)Nc2ccc3nc4c(c(Nc5ccc(OC)c(OC)c5)c3c2)CCCC4)c1	32µM	?	nt	i	18µM[quencher]
c1ccc(COc2ncnc3c2ncn3CCCN2CCN(c3ccccn3)CC2)cc1	nt	nt	nt	i	nt
Cc1cccc(N(CC(N)=O)C2SC(=O)N(Cc3cccc(C(=O)O)c3)C2=O)c1 (configuration not stated)	i	i	nt	i	i
O=[N+]([O-])c1ccccc1/C=N/OCc1ccccc1	nt	nt	i	i	nt
CCN(CC)c1ccc(N=Cc2ccc([N+](=O)[O-])o2)cc1	10µM	11µM	-39	?	?
COc1cc2c(cc1OC)-c1c(OC)c(OC)cc3ccnc(c13)C2=O	7.1µM	i	-34!	i	?
CCCN1CCC(=O)N(C(CSc2ccc(Br)cc2)Cc2ccccc2)CC1 (configuration not stated)	nt	nt	i	nt	nt
Cc1ccccc1-c1cc(C(=O)NCc2cccc(Br)c2)n(CC2CC(c3cccnc3)=NO2)n1 (configuration not stated)	nt	nt	nt	i	nt
COc1cnc(-c2ccccn2)nc1NC(C)C	?	i	-36	i	i
COc1ccc2nc(-c3cccc(N)c3)[nH]c2c1	i	i	i	i	i
COc1ccc(Nc2sc(C(=O)Nc3cccc(Cl)c3)c(N)c2C(=O)Nc2ccccc2OC)cc1	?	i	i	nt	11.2µM[quencher]
CCCC(=O)Nc1ccc(N2CCOCC2)cc1	i	i	i	i	i
O=[N+]([O-])/C(C(Cl)=C(Cl)Cl)=C(\Sc1ccccc1)N1CCCCC1	25µM	?	i	i	i
c1ccc2nc(-c3ccc4c(c3)OCO4)ccc2c1	?	i	i	i	i
COc1ccc2c(c1)c(/C=N/Nc1nc3ccccc3[nH]1)c(C)n2C	22µM	?	i	i	28µM[quencher]
CC(C)C1Cc2c(C#N)c(N)sc(=S)c2CO1 (configuration not stated)	20µM	i	i	i	?
SMILES	Tau fibril ThT	Tau FP inhib	Coupling enz	USP1-UAF1 inh	Tau fluor counter
CN=C(c1ccco1)n1c(=S)nc(-c2ccco2)n(C)c1=S	28.2µM	?	i	i	i
Cc1ccc(/C=C2\SC(=S)N(CC3CCCO3)C2=O)o1 (configuration not stated)	15.8µM	?	i	i	i
O=C1/C(=C/c2ccco2)SC(=S)N1C1CCS(=O)(=O)C1 (configuration not stated)	28µM	?	-45	i	?
COC(=O)c1ccc(-c2ccc(C(c3c(C)[nH][nH]c3=O)c3c(C)[nH][nH]c3=O)o2)cc1	5µM	?	-45	28µM	i
CC(C)c1ccc(CNc2nc(-c3ccco3)nn2C(=O)c2ccc([N+](=O)[O-])cc2)cc1	?	i	nt	?	16µM[quencher]
O=C1C(=O)N(C2CCN(C(=O)c3ccccc3Cl)CC2)CCN1Cc1ccc(F)cc1	i	i	nt	i	i
CCc1ccccc1NC(=O)CSc1nnc(-c2cc(OC)c(OC)c(OC)c2)o1	i	?	nt	i	i
Cc1cc(C)c(S(=O)(=O)N2CCN(C(=O)CC(C)n3nc(C)nc3C)CC2)c(C)c1 (configuration not stated)	nt	nt	nt	i	nt
O=C(O)c1ccccc1Nc1ccc([N+](=O)[O-])cc1	10µM	i	i	i	i
CCCN1C(=O)/C(=C2\SC(N3CCCCC3)=NC2=O)c2ccccc21	15.8µM	i	i	i	?
COc1ccc(Cl)cc1Nc1nc(N)c2ccccc2n1	nt	nt	i	i	nt
Cc1nn(-c2ccccc2)c(N)c1N=Nc1ccc(Cl)cc1	7.9µM	i	i	?	?
COc1ccccc1C(=O)Nc1ccc2nc(N3CCC(C)CC3)cc(C)c2c1	8.9µM	i	nt	?	7.9µM[quencher]
CC(C)COc1ccc(/C=C2/Sc3ccccc3C2=O)cc1	4.47µM	i	i	i	i
O=C(CSc1ccc(-c2cccnc2)nn1)c1ccc([N+](=O)[O-])cc1	14µM	i	i	i	?
COc1ccc(Br)cc1C1CC(=O)N2CN(Cc3ccccc3)CSC2=C1C#N (configuration not stated)	28.2µM	?	i	?	i
COc1cccc(Nc2nc(-c3ccc4c(c3)OCCO4)cs2)c1	7.1µM	i	i	i	11µM[quencher]
CCOC(=O)c1ccccc1NC(=O)N1CCOc2ccc(Cl)cc21	i	i	nt	i	3.2µM[quencher]
CCOc1cc(C=C(C(=O)OC)C(=O)OC)ccc1OCc1ccc([N+](=O)[O-])cc1	13µM	i	i	i	i
O=C(O)C1=CC(=C(c2ccc(O)c(C(=O)O)c2)c2ccc(O)c(C(=O)O)c2)C=CC1=O	32µM	?	i	nt	?
C[C@@H](CCc1ccc(O)cc1)NCCc1ccc(O)c(O)c1	i	i	i	nt	i
COc1ccc(C)cc1Nc1nc(N)c2cc(OC)c(OC)cc2n1	i	?	i	i	20µM[quencher]
COCCN(CCOC)Cc1c(O)ccc2c1O/C(=C\c1ccco1)C2=O	nt	nt	i	i	nt
CCN(c1ccccc1)C(CNS(=O)(=O)c1ccccc1)c1ccccc1 (configuration not stated)	i	i	nt	i	?
C[C@H]1COC(=O)[C@H]2CCCN2C(=O)[C@@H](C)COC(=O)[C@H]2CCCN2C1=O	i[11.5 µM]	i[11.6 µM]	i	nt	i[11.6 µM]
COc1cc(OC)c(NC(C)C(=O)NCc2ccccc2)cc1Cl (configuration not stated)	?	i	-49.8	i	i
Cc1ccc2c(c1)-c1c(c(C(=O)N3CCN(c4cc(C)ccc4C)CC3)nn1C)CS2	i	i	nt	i	i
O=C1CC(c2ccco2)CC(O)=C1C=Nc1cc(Cl)ccc1O (configuration not stated)	?	i	i	i	i
CCN(CC)c1ccc(/C=N/Nc2nc3ccccc3[nH]2)c(O)c1	14µM	i	i	i	18µM[quencher]
COc1ccccc1OCCn1cc(/C=N/NC(=O)c2ccncc2)c2ccccc21	?	?	i	i	12.6µM[quencher]

Compound activity (PubChem BioAssay)
